Laboratory results as given in PubChem BioAssay (NCI).
The panel holds about 83,000 compounds, 20% with a hit somewhere; the sample as a whole holds those more often.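 How to read the values: 0–100, growth inhibition (40 = 60% inhibited); 0, no net growth; -100 to 0, cell death (-40 = 40% of starting cells died; -100 = all dead).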 A number with no mark means an inactive call. Activity calls are given as the source filed them. The calls were made as follows: active = growth percent below 10; inactive = the rest.

Columns and labels:
Assay in all cases: NCI-60 one-dose screen, 48 h (100 = growth as untreated, 0 = no growth, -100 = all killed)
Conditions in all cases: 10 µM
NCI-H23 lung = system: NCI-H23 lung
NCI-H226 lung = system: NCI-H226 lung
NCI-H322M lung = system: NCI-H322M lung
HOP-62 NSCLC = system: HOP-62 NSCLC
NCI-H460 lung = system: NCI-H460 lung
HOP-92 NSCLC = system: HOP-92 NSCLC
NCI-H522 lung = system: NCI-H522 lung
A549/ATCC NSCLC = system: A549/ATCC NSCLC
786-0 renal = system: 786-0 renal
COLO 205 colon = system: COLO 205 colon

Row | SMILES | growth (NCI-H23 lung) | growth (NCI-H226 lung) | growth (NCI-H322M lung) | growth (HOP-62 NSCLC) | growth (NCI-H460 lung) | growth (HOP-92 NSCLC) | growth (NCI-H522 lung) | growth (A549/ATCC NSCLC) | growth (786-0 renal) | growth (COLO 205 colon)
1 | Cc1ccc(NS(=O)(=O)c2ccccc2)c(NS(=O)(=O)c2ccccc2)c1 | 87.1% | 105% | 109% | 86.5% | 102% | 93.5% | 102% | 103% | 108% | 97.5%
2 | Oc1cc(O)c(Br)cc1Br | 110% | 103% | 91.8% | 105% | 108% | 85.4% | 88.8% | 98.9% | 93.1% | 101%
3 | CC(C)c1[nH]nc2c(NCc3ccc(-c4ccccn4)cc3)nc(SCCN(C)C)nc12 | -23.8% (active) | 2.16% (active) | 17% | -11.2% (active) | 8% (active) | -15.9% (active) | -48.3% (active) | 8.6% (active) | 11.3% | -42% (active)
4 | O=c1oc2cc(OS(=O)(=O)C3CC3)ccc2c2c1CCCCCC2 | 70.4% | 67.2% | 104% | 83.2% | 86.2% | 85.2% | 79.2% | 69.6% | 93% | 40.9%
5 | O=C1NN(c2ccccc2)C(c2cccnc2)=N/C1=C\c1cccnc1 | 89.4% | 80.8% | 84.9% | 92% | 95.2% | 99% | 105% | 112% | 98.8% | 105%
6 | N=C(N)c1ccc(-c2ccc(-c3cccs3)s2)nc1 | 71.2% | 67.6% | -13.1% (active) | 66.5% | -22% (active) | -9.04% (active) | 72.8% | 2.67% (active) | 56.2% | -94% (active)
7 | CCc1nn2c(-c3cc(OC)c(OC)c(OC)c3)c(-c3cc(OC)c(OC)c(OC)c3)nc2s1 | 87.9% | 92% | 81.6% | 40.8% | 97.1% | -15.2% (active) | 46% | 86% | 58.6% | 94.9%
8 | COc1cc(-c2nc3cc(Cl)c(Cl)cc3[nH]2)ccc1OCC(=O)NN | 92.8% | 90.5% | 79.1% | 72% | 84.8% | 94% | 67.5% | 71% | 96.1% | 108%
9 | CCOC(=O)[C@@H](Cc1ccccc1)NC(=O)c1[nH]c2ccc(Cl)cc2c(=O)c1C | 99.7% | 107% | 97.7% | 92.3% | 103% | 100% | 71.8% | 84.1% | 97.4% | 111%
10 | COc1ccc2c(c1)/C(=C/c1cc(OC)c(OC)c(OC)c1)C(=O)N2C | 34.2% | 19.3% | 39.5% | 57.5% | -6.11% (active) | -7.03% (active) | -15.1% (active) | 14.5% | 29.4% | -36.8% (active)
11 | C=CCOc1ccc2c(c1)CC=C1[C@@H]2CC[C@]2(C)C(=O)/C(=N/O)C[C@@H]12 | 95.1% | 96.1% | 81.2% | 103% | 60.3% | 101% | 80.7% | 84.3% | 79.2% | 91.3%
12 | CCCn1c(=O)c2c(nc(-c3cccc(OCCCCl)c3)n2C)n(CCC)c1=O | 59.1% | 16.5% | 41% | -18.3% (active) | 24.4% | -1.14% (active) | 83.2% | 28.3% | 23.9% | 65.8%
13 | CC(C)C(C)C(N)C(=O)O (stereo not given) | 97.8% | 102% | 99% | 89.9% | 109% | 86.8% | 91.2% | 104% | 92.8% | 108%
14 | O=C(c1ccccc1)C(Sc1ccccc1)c1ccccc1 (stereo not given) | 76.4% | 94% | 108% | 93% | 67.8% | 67.2% | 62.4% | 92% | 104% | 108%
15 | COc1cc(-c2nc3ccc(C)cc3[nH]2)ccc1OCC(=O)N=Nc1c(O)[nH]c2ccccc12 | -17.5% (active) | 112% | -33.9% (active) | -49.4% (active) | -70.5% (active) | -12.7% (active) | -63.5% (active) | 8.54% (active) | -93.5% (active) | -37.8% (active)
16 | O=[N+]([O-])c1ccc(S(=O)(=O)OCCCCOS(=O)(=O)c2ccc([N+](=O)[O-])cc2)cc1 | 102% | 90.1% | 112% | 98.5% | 108% | 110% | 96.8% | 103% | 99% | 117%
17 | CCN(CC)CC(O)CNc1ccnc2cc(Cl)c(Cl)cc12 (stereo not given) | 102% | 84.9% | 92.1% | 88.9% | 100% | 53.4% | 94.1% | 101% | 86.1% | 78.1%
18 | CCN(CC)c1ccc(/C=C/C2=[N+](C)c3ccccc3C2(C)C)c(C)c1 | 11.1% | 17.7% | 27.6% | 5.39% (active) | 2.94% (active) | -19.5% (active) | -14.4% (active) | 9.85% (active) | 13.1% | -58.4% (active)
19 | C/C(=N\NC(N)=S)C(C)(C)O | 93.6% | 89.2% | 104% | 104% | 104% | 88.1% | 109% | 83.4% | 96.3% | 119%
20 | COc1ccc(/C(CS(=O)(=O)c2ccccc2)=N\O)cc1 | 105% | 89.1% | 108% | 109% | 109% | 109% | 97.3% | 92.1% | 104% | 114%
21 | CC(C)C[C@H](NC(=O)Cn1ccc(Nc2ccccc2)cc1=O)B(O)O | 44.1% | -71.1% (active) | 91.5% | 49.5% | 77.3% | 1.31% (active) | -24% (active) | 71.4% | 33.1% | 40.8%
22 | Cc1ncc([N+](=O)[O-])n1CCOc1ccc(C(=O)/C=C/c2ccc(C(F)(F)F)cc2)cc1 | 88% | 76.2% | 66.4% | 88.9% | 79.5% | 67.1% | 67.1% | 55.5% | 63.3% | 61.2%
23 | CC(C)CCN(CCCNc1c2c(nc3cc(Cl)ccc13)CCCC2)CCC(C)C | 62.3% | 53.8% | 75% | 77.9% | 55.7% | 12.3% | 82.1% | 85.4% | 80.1% | 32.6%
24 | C=C1C(=O)O[C@H]2[C@H]1CC/C(COC(=O)OCCCCCOC(=O)OC/C1=C/CC[C@@]3(C)O[C@H]3[C@H]3OC(=O)C(=C)[C@@H]3CC1)=C\CC[C@@]1(C)O[C@@H]21 | -37.5% (active) | -33% (active) | 50.9% | 9.65% (active) | -19.9% (active) | -49.6% (active) | -66.2% (active) | 44.3% | -63.8% (active) | -85% (active)
25 | COc1cc(CSc2nc3ccc(C)cc3c(=O)n2Cc2ccccc2)cc(OC)c1OC | 21.3% | 47.3% | 46.2% | 40.5% | 17.7% | 56.6% | -14.5% (active) | 40% | 46.8% | -18.7% (active)
26 | COC(=O)[C@]12CC[C@@H](C)[C@H](C)[C@@H]1C1=CC[C@@H]3[C@@]4(C)CC(=O)[C@H](O)[C@@](C)(CO)[C@@H]4C(=O)C[C@@]3(C)[C@]1(C)CC2 | -14.2% (active) | -5.55% (active) | 18.4% | -21.5% (active) | -48.9% (active) | -22.5% (active) | -65.9% (active) | -63.6% (active) | 0.121% (active) | -64.6% (active)
27 | O=C(NCCc1nccs1)c1cnc2c(S)cccc2c1 | 34.2% | 46.1% | 29.7% | 29.3% | 0.683% (active) | 54.5% | -65.7% (active) | 12.6% | 47% | -52.4% (active)
28 | CCCN(CCC)CCCNC(=O)c1cc2c(-c3ccc(OC)c(OC)c3)nn(C)c2s1 | 11.6% | 37.5% | 22% | 34.5% | 8.52% (active) | -7.72% (active) | -17% (active) | 9.14% (active) | 29.5% | 90.1%
